Source: PubChem BioAssay
Active and inactive are the calls of the source.

How the values were obtained:
[1] = test system: Plasmodium falciparum Sir2 (PF13_0152, Sir2A); assay: pfSir2 binders on small-molecule microarrays, primary screen, biochemical, small-molecule microarray, 635 nm fluorescence (AID 1098); conditions: small-molecule microarray binding, fluorescence 635 nm; higher = more signal;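 also: score merges spot fluorescence intensity with its signal-to-noise ratio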
[2] = small-molecule microarray binders of probe aDKK1, primary screen, biochemical, biotinylated probe, 635/667 nm fluorescence (AID 1099); conditions: higher = more signal;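 also: score merges 667nm spot fluorescence with signal to noise across triplicate slides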
[3] = small-molecule microarray binders of probe aCHRDL2, primary screen, biochemical, biotinylated probe, 635/667 nm fluorescence (AID 1100); conditions: higher = more signal
[4] = splicing luciferase reporter signal modulators, primary screen, spliceosome inhibition project, cell-based, HEK293, splice +/- reporter (AID 1101); conditions: luminescence, 24 h, higher = more signal, called active from +8 up or from −8 down;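 also: HEK293 cells carrying a splicing-competent luciferase reporter gene; test concentration not given here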
[5] = target: Fibroblast growth factor 10 (Homo sapiens) (UniProt O15520); assay: FGF10 binders on small-molecule microarrays, primary screen, biochemical, small-molecule microarray, 635 nm fluorescence (AID 1102); conditions: FGF10 binding, fluorescence 635 nm, higher = more signal
Sequence of Fibroblast growth factor 10 (Homo sapiens) (O15520 whole entry, looked up): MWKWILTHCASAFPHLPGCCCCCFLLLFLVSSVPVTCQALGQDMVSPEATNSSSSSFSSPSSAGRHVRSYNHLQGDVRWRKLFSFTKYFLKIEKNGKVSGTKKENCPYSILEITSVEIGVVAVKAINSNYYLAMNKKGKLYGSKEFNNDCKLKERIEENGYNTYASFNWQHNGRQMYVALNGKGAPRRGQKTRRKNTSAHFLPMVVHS

[6] = test system: glycogen synthase kinase-3 (GSK3A per assay name; protocol says GSK3B); assay: GSK3 binders on small-molecule microarrays, primary screen, biochemical, small-molecule microarray, 635 nm fluorescence, GSK3A (AID 1103); conditions: small-molecule microarray binding, fluorescence 635 nm; higher = more signal; also: the record names both GSK3A and GSK3B
[7] = target: Epidermal growth factor receptor (Homo sapiens) (UniProt P00533); assay: EGFR binders on small-molecule microarrays, primary screen, biochemical, small-molecule microarray, 635 nm fluorescence (AID 1104); conditions: EGFR binding, higher = more signal;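 also: score merges 667 nm emission intensity with spot signal to noise over triplicate slides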
Sequence of Epidermal growth factor receptor (Homo sapiens) (P00533 whole entry, looked up): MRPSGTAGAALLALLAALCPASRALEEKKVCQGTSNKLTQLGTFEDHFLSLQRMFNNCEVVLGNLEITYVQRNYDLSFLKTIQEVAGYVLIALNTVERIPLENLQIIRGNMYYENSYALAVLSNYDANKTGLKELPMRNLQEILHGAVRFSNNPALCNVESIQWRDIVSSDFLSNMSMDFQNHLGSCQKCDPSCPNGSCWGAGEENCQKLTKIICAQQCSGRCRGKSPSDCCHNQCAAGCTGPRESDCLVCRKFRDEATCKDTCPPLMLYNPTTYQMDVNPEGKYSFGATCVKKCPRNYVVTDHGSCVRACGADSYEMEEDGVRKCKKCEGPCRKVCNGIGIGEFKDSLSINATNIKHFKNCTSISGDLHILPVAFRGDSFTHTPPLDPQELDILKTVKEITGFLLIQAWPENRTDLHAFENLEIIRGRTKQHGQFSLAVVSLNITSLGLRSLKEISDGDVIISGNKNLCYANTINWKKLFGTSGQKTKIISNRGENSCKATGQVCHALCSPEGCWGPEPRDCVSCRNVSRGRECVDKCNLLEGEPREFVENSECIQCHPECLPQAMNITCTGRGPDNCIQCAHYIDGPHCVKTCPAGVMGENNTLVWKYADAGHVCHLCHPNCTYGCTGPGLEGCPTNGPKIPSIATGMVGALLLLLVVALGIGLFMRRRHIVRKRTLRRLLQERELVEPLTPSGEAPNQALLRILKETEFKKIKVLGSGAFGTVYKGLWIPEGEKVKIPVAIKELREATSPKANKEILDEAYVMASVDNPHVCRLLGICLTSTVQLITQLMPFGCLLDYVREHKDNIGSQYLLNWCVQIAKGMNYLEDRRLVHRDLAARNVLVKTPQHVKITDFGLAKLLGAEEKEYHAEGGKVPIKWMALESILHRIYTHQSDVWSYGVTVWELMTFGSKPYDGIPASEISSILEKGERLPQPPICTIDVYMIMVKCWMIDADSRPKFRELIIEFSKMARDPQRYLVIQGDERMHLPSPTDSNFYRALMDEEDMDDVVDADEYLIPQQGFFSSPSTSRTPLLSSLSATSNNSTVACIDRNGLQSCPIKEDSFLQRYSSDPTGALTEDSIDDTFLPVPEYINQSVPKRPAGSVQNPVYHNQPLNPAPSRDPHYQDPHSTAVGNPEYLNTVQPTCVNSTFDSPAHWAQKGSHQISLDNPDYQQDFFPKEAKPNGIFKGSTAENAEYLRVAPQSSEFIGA

[8] = target: Follistatin-related protein 3 (Homo sapiens) (UniProt O95633); assay: FSTL3 binders on small-molecule microarrays, primary screen, biochemical, small-molecule microarray, 635 nm fluorescence (AID 1105); conditions: FSTL3 binding, higher = more signal;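 also: score merges emission near 667 nm and signal to noise per printed spot across three slides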
Sequence of Follistatin-related protein 3 (Homo sapiens) (O95633 whole entry, looked up): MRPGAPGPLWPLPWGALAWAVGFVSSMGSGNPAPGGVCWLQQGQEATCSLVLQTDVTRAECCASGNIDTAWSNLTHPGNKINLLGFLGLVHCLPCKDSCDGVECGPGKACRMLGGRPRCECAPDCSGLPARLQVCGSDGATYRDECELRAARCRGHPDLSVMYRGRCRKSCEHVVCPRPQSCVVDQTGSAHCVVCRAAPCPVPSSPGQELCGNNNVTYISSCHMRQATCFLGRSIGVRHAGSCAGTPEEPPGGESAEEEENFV

[9] = target: Dickkopf-related protein 1 (Homo sapiens) (UniProt O94907); assay: DKK1 binders on small-molecule microarrays, primary screen, biochemical, small-molecule microarray, 635 nm fluorescence scan (AID 1106); conditions: DKK1 binding, higher = more signal;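 also: score merges emission near 667 nm with signal to noise over three replicate slides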
Sequence of Dickkopf-related protein 1 (Homo sapiens) (O94907 whole entry, looked up): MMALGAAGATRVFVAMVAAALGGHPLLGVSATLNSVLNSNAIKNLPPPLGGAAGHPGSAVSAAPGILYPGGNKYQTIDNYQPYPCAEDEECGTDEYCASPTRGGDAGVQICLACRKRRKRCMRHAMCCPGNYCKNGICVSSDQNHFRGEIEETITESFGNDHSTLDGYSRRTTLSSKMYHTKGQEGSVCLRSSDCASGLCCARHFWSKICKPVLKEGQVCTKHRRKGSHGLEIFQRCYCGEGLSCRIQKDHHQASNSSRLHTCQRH

[10] = test system: Inhibin beta A chain (activin A); assay: INHBA (activin A) binders on microarrays, primary screen, biochemical, small-molecule microarray, 635 nm fluorescence scan (AID 1107); conditions: small-molecule microarray binding, higher = more signal;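 also: mouse activin A protein probed at 4.33 µg/mL on printed slides; score merges bound-protein fluorescence near 667 nm with spot signal-to-noise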
[11] = test system: Human papillomavirus type 1a protein E7 (residues 44-93); assay: HPV1a E7 fragment binders on microarrays, primary screen, biochemical, small-molecule microarray, residues 44-93, 635 nm fluorescence (AID 1108); conditions: small-molecule microarray binding, fluorescence 635 nm; higher = more signal;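 also: E7 fragment applied at 1 µg/mL in TBST for 1 h at 4 C; score combines spot fluorescence with its signal to noise ratio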
[12] = modulators of HCV replicon luciferase signal, primary screen, HCV replication inhibitor project, Huh7 cells, luciferase reporter (AID 1109); conditions: 48 h, higher = more signal;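 also: huh7 hepatoma cells harbouring a luciferase neomycin HCV replicon reporter; luciferase luminescence as measure of HCV replicon replication; test concentration not given here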
[13] = target: Left-right determination factor 2 (Homo sapiens) (UniProt O00292); assay: LEFTY2 binders on small-molecule microarrays, primary screen, biochemical, small-molecule microarray, 635 nm fluorescence scan (AID 1110); conditions: LEFTY2 binding, higher = more signal
Sequence of Left-right determination factor 2 (Homo sapiens) (O00292 whole entry, looked up): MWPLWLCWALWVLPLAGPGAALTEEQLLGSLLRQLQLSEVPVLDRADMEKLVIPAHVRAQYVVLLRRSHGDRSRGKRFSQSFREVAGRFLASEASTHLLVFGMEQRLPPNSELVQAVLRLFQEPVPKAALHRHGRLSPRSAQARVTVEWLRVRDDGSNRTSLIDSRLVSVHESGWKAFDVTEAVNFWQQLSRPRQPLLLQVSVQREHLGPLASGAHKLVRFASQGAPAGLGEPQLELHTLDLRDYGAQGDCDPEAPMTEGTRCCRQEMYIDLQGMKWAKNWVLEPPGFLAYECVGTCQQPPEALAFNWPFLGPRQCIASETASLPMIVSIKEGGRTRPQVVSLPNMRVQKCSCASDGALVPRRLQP

[14] = target: Calmodulin-1 (Homo sapiens) (UniProt P0DP23); assay: CALM1 binders on microarrays, EGTA buffer, profiling panel, biochemical, small-molecule microarray, Cy5-labelled CALM1 (AID 1111); conditions: Cy5-CALM1 binding fluorescence, higher = more signal;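 also: labelled calmodulin applied in Tris saline Tween buffer holding calcium plus EGTA and DTT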
[15] = target: Calmodulin-1 (Homo sapiens) (UniProt P0DP23); assay: calcium-bound CALM1 binders on microarrays, profiling panel, artefact control for SMM control-protein annotation, biochemical, small-molecule microarray, Cy5-labelled CALM1, plus calcium (AID 1112); conditions: Cy5-CALM1 binding fluorescence, higher = more signal;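 also: score merges spot fluorescence with signal to noise from triplicate slides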
[16] = small-molecule microarray binders of probe aWnt5a, primary screen, biochemical, biotinylated probe, 635/667 nm fluorescence (AID 1113); conditions: higher = more signal;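 also: score merges 667 nm fluorescence intensity with signal-to-noise per printed feature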
[17] = small-molecule microarray binders of probe aShh, primary screen, biochemical, biotinylated probe, 635/667 nm fluorescence (AID 1114); conditions: higher = more signal;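 also: probe is biotin-labelled aShh protein from a stem cell growth factor screen; measures binding of labelled protein to compounds printed on the slide; score merges feature fluorescence at 667 nm with signal-to-noise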
[18] = small-molecule microarray binders of probe aNog, primary screen, biochemical, biotinylated probe, 635/667 nm fluorescence (AID 1115); conditions: higher = more signal;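 also: probe is biotinylated aNog protein used at 0.15 µg/mL for 1 h at 4 C; z-score combines 667 nm fluorescence of each spot with its signal to noise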
[19] = target: Torsin-1A-interacting protein 1 (Homo sapiens) (UniProt Q5JTV8); assay: LAP1 binders from COS7 cell lysate, primary screen, small-molecule microarray, 635/667 nm fluorescence (AID 1116); conditions: COS7-hLAP1 lysate binding, 635 nm fluorescence, higher = more signal
Sequence of Torsin-1A-interacting protein 1 (Homo sapiens) (Q5JTV8 whole entry, looked up): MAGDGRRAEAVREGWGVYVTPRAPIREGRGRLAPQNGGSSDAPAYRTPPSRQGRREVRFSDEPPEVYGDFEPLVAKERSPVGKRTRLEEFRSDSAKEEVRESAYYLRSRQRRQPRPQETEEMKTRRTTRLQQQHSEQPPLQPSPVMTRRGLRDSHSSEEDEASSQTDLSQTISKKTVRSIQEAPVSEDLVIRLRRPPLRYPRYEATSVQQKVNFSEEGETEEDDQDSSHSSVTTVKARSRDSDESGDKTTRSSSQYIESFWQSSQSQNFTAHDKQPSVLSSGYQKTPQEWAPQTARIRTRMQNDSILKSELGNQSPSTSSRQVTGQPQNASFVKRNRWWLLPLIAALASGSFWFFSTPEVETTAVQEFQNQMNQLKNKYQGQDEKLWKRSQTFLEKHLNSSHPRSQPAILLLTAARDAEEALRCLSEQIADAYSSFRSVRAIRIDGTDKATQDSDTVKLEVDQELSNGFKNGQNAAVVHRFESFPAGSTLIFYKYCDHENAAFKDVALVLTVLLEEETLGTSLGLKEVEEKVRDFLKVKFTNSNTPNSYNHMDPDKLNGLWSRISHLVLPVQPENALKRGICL

[20] = target: Alpha-bungarotoxin (Bungarus multicinctus) (UniProt P60615); assay: alpha-bungarotoxin binders on microarray, profiling panel, artefact control for SMM control protein annotation, biochemical, small-molecule microarray, Alexa647 label, 635/667 nm fluorescence (AID 1117); conditions: alpha-BTX-A647 binding fluorescence, higher = more signal
Sequence of Alpha-bungarotoxin (Bungarus multicinctus) (P60615 whole entry, looked up): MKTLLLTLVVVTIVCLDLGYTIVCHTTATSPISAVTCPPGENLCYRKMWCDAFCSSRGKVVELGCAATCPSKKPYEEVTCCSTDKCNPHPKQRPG

Compound	composite z-score [1]	composite z-score [2]	composite z-score [3]	z-score [4]	composite z-score [5]	composite z-score [6]	composite z-score [7]	composite z-score [8]	composite z-score [9]	composite z-score [10]	composite z-score [11]	z-score [12]	composite z-score [13]	composite z-score [14]	composite z-score [15]	composite z-score [16]	composite z-score [17]	composite z-score [18]	composite z-score [19]	composite z-score [20]
CCOC(=O)[C@H](CC(C)C)NC(=O)CCC1CC(OC(=O)NCc2ccc3c(c2)OCO3)CC2(CCCC(COC(=O)NCCc3ccc(Cl)cc3)O2)O1 (stereo not given in full)	0.193	-0.0218	-0.514	0.0274 (inactive)	0.525	0.293	0.199	0.829	0.96	0.101	0.838	0.225	0.582	-0.131	-0.572	-0.0556	-0.283	-0.363	0.426	0.983
CC(C)(C)N1C(=O)[C@H]2[C@H]3[C@H](O)[C@H](O)CC(=NOC[C@@H](O)COCc4ccco4)[C@H]3CC[C@H]2C1=O	0.732	0.486	0.708	1.13 (inactive)	0.207	-0.274	-0.284	-0.28	-0.0956	0.0091	0.39	0.61	-0.203	-0.0051	-0.333	-0.147	-0.0471	0.0868	0.706	1.15
CC(C)CON=C1C[C@@H](O)[C@@H](O)[C@@H]2[C@@H]3C(=O)N(Cc4ccccc4)C(=O)[C@@H]3CC[C@H]12	0.296	-0.373	-0.583	-1.59 (inactive)	0.415	0.314	0.553	0.538	0.373	-0.204	-0.106	-1.14	0.623	-0.144	-0.414	-0.0107	-0.324	-0.169	0.163	0.506
CC(C)(C)N1C(=O)[C@H]2[C@H]3[C@H](O)[C@H](O)CC(=NOC[C@@H](O)COCc4ccco4)[C@@H]3CC[C@H]2C1=O	0.34	0.774	0.588	0.369 (inactive)	0.249	-0.332	-0.144	-0.248	-0.272	0.426	-0.266	-0.287	0.0349	-0.235	0.314	-0.0685	-0.16	-0.0733	1.45	1.65
CO[C@H]1COC(=O)CC=C[C@H](C)[C@H](OC)COC(=O)[C@@H](C)NC(=O)CC=C[C@@H]1C	1.65	-0.407	-1.19	-0.59 (inactive)	0.777	0.507	0.383	1.36	1.56	1.64	-2.87	-2.14	0.953	-0.735	-1.49	-0.101	-0.0681	-0.21	0.229	-0.32
CCOC(=O)[C@H](CC(C)C)NC(=O)CCC1CC(OC(=O)NCCc2ccc(F)cc2)CC2(CCCC(COC(=O)NCCCN3CCCC3=O)O2)O1 (stereo not given in full)	-0.0927	-0.234	-0.509	0.764 (inactive)	0.93	0.519	0.261	0.572	0.946	-0.131	0.681	-1.2	0.491	0.116	-0.0004	0.0108	-0.2	-0.451	0.422	1.54
